Experimental data: PubChem BioAssay AID1159580 (chemical genetic matrix, 2015)
Hit rate of the full screen: of about 5,500 compounds, about 2,000 (36%) were called active. Not shown: some 18% with an inconclusive outcome. Cut-off read from the data, not from the text of the source: active = normalized growth mostly below about 0.91 (no sharp cut-off); inconclusive = no clear call, values can overlap the other calls; inactive = mostly above about 0.92. The list shows a part of the results.

Assay: chemical genetic growth profiling, strain panel (AID 1159580);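 note: tested at 20 µM; growth read once vehicle control cultures reached saturation at 30 °C; 1 = growth at the plate median or of vehicle wells; lower values mean less growth of the strain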
Settings: growth OD
[1] = S. cerevisiae deletion strains, locus YGR078C, strain PAC10, hits give low values
[2] = S. cerevisiae deletion strains, locus YJR075W, strain HOC1, hits give low values
[3] = S. cerevisiae deletion strains, locus YMR307W, strain GAS1, hits give low values
[4] = S. cerevisiae deletion strains, locus YNL128W, strain TEP1, hits give low values
[5] = S. cerevisiae deletion strains, locus YNL322C, strain KRE1, hits give low values
[6] = S. cerevisiae deletion strains, locus YPL055C, strain LGE1, hits give low values
[7] = S. cerevisiae deletion strains, locus YPL241C, strain CIN2, hits give low values
[8] = S. cerevisiae deletion strains, locus YAL013W, strain DEP1, hits give low values
[9] = S. cerevisiae deletion strains, locus YBR229C, strain ROT2, hits give low values
[10] = S. cerevisiae deletion strains, locus YDL101C, strain DUN1, hits give low values
[11] = S. cerevisiae deletion strains, locus YDR150W, strain NUM1, hits give low values
[12] = S. cerevisiae deletion strains, locus YEL061C, strain CIN8, hits give low values
[13] = S. cerevisiae deletion strains, locus YHR030C, strain SLT2, hits give low values
[14] = S. cerevisiae deletion strains, locus YJR043C, strain POL32, hits give low values
[15] = S. cerevisiae deletion strains, locus YKL190W, strain CNB1, hits give low values
[16] = S. cerevisiae deletion strains, locus YLR039C, strain RIC1, hits give low values
[17] = S. cerevisiae deletion strains, locus YLR262C, strain YPT6, hits give low values
[18] = S. cerevisiae deletion strains, locus YMR263W, strain SAP30, hits give low values
[19] = S. cerevisiae deletion strains, locus YNL153C, strain GIM3, hits give low values
[20] = S. cerevisiae strains, strain wild type, hits give low values

Measured: normalized growth

S=C(S)OC1CC2CC1C1CCCC21 (stereo not given)
inactive: S. cerevisiae deletion strains, locus YAL040C, strain CLN3, hits give low values 1 | S. cerevisiae deletion strains, locus YCL061C, strain MRC1 (second series), hits give low values 1.01 | S. cerevisiae deletion strains, locus YDR363W, strain ESC2, hits give low values 1.02 | S. cerevisiae deletion strains, locus YER002W, strain NOP16, hits give low values 1.01 | [1] 1 | [2] 1 | [3] 1.01 | [4] 1.01 | S. cerevisiae deletion strains, locus YNL175C, strain NOP13, hits give low values 1.02 | S. cerevisiae deletion strains, locus YNL197C, strain WHI3, hits give low values 1.03 | S. cerevisiae deletion strains, locus YNL224C, strain SQS1, hits give low values 1.06 | [5] 1.01 | S. cerevisiae deletion strains, locus YOR083W, strain WHI5 (second series), hits give low values 1 | [6] 0.943 | [7] 1.01

CC12CCC3C(CC[C@H]4CC5(CCC34C)OCCO5)C1CCC2O (stereo not given in full)
inactive: [8] 0.988 | [9] 1.01 | [10] 0.976 | [11] 0.912 | [12] 0.999 | [1] 0.968 | [13] 0.969 | S. cerevisiae deletion strains, locus YHR087W, strain rtc3, hits give low values 1.02 | [2] 1 | [15] 1.03 | S. cerevisiae deletion strains, locus YLR058C, strain SHM2 (second series), hits give low values 1.04 | S. cerevisiae deletion strains, locus YLR085C, strain ARP6, hits give low values 1.03 | S. cerevisiae deletion strains, locus YML094W, strain GIM5, hits give low values 0.98 | S. cerevisiae deletion strains, locus YMR219W, strain ESC1, hits give low values 1 | [18] 0.992 | [3] 1.05 | S. cerevisiae deletion strains, locus YNL298W, strain CLA4 (second series), hits give low values 0.945 | S. cerevisiae deletion strains, locus YNR030W, strain Alg12, hits give low values 0.963 | [6] 0.98 | [7] 0.962 | S. cerevisiae deletion strains, locus YPR135W, strain CTF4, hits give low values 0.832 | [20] 1.02
active: S. cerevisiae deletion strains, locus YCL061C, strain MRC1, hits give low values 0.87 | S. cerevisiae deletion strains, locus YJL187C, strain SWE1, hits give low values 0.92 | [14] 0.877 | [16] 0.74 | [17] 0.625 | [19] 0.905 | [5] 1.08 [resistant]

C[C@]12CCC3C(CC[C@H]4C[C@@H](O)CC[C@]34C)C1CC[C@@H]2O (stereo not given in full)
active: S. cerevisiae deletion strains, locus YGR252W, strain gcn5, hits give low values 0.764 | S. cerevisiae deletion strains, locus YKL009W, strain mrt4, hits give low values 0.793 | [16] 0.644 | [17] 0.507 | S. cerevisiae deletion strains, locus YNL298W, strain CLA4, hits give low values 0.895 | S. cerevisiae deletion strains, locus YNR052C, strain pop2, hits give low values 0.88 | S. cerevisiae deletion strains, locus YOR184W, strain ser1, hits give low values 0.836
inactive: [8] 1 | S. cerevisiae deletion strains, locus YBR021W, strain FUR4, hits give low values 1.01 | [9] 1.03 | S. cerevisiae deletion strains, locus YCL029C, strain bik1, hits give low values 0.968 | S. cerevisiae deletion strains, locus YDL035C, strain GPR1, hits give low values 0.864 | S. cerevisiae deletion strains, locus YDL074C, strain BRE1, hits give low values 0.991 | [10] 1.01 | S. cerevisiae deletion strains, locus YDL134C, strain PPH21, hits give low values 1.02 | S. cerevisiae deletion strains, locus YDL185W, strain tfp1, hits give low values 0.988 | S. cerevisiae deletion strains, locus YDL192W, strain arf1, hits give low values 0.996 | S. cerevisiae deletion strains, locus YDR101C, strain arx1, hits give low values 1.01 | [11] 1.02 | S. cerevisiae deletion strains, locus YDR162C, strain NBP2, hits give low values 0.958 | S. cerevisiae deletion strains, locus YDR318W, strain mcm21, hits give low values 0.972 | S. cerevisiae deletion strains, locus YDR388W, hits give low values 1.03 | S. cerevisiae deletion strains, locus YDR502C, strain sam2, hits give low values 1.01 | [12] 1.03 | S. cerevisiae deletion strains, locus YER110C, hits give low values 1.01 | S. cerevisiae deletion strains, locus YER155C, strain BEM2, hits give low values 1.04 | S. cerevisiae deletion strains, locus YER167W, strain BCK2, hits give low values 0.986 | S. cerevisiae deletion strains, locus YGL078C, strain dbp3, hits give low values 0.973 | S. cerevisiae deletion strains, locus YGL086W, strain mad1, hits give low values 0.954 | S. cerevisiae deletion strains, locus YGL248W, strain PDE1, hits give low values 1.02 | [1] 1 | S. cerevisiae deletion strains, locus YGR135W, strain pre9, hits give low values 0.973 | S. cerevisiae deletion strains, locus YGR229C, strain SMI1, hits give low values 1.02 | [13] 1.04 | S. cerevisiae deletion strains, locus YHR079C, strain IRE1 (second series), hits give low values 0.993 | S. cerevisiae deletion strains, locus YHR094C, strain hxt1, hits give low values 1.02 | S. cerevisiae deletion strains, locus YHR129C, strain ARP1, hits give low values 1.03 | S. cerevisiae deletion strains, locus YHR200W, strain rpn10, hits give low values 0.985 | S. cerevisiae deletion strains, locus YIL066C, strain RNR3, hits give low values 0.953 | S. cerevisiae deletion strains, locus YIL073C, strain SPO22, hits give low values 0.91 | S. cerevisiae deletion strains, locus YIL125W, strain kgd1, hits give low values 1.02 | S. cerevisiae deletion strains, locus YIR030C, strain dcg1, hits give low values 1.03 | S. cerevisiae deletion strains, locus YJL095W, strain BCK1, hits give low values 1.01 | S. cerevisiae deletion strains, locus YJL134W, strain LCB3, hits give low values 1.02 | S. cerevisiae deletion strains, locus YJL168C, strain set2, hits give low values 1.03 | S. cerevisiae deletion strains, locus YJL187C, strain SWE1 (second series), hits give low values 1 | [14] 0.965 | [2] 1.04 | S. cerevisiae deletion strains, locus YKL068W, hits give low values 1.02 | S. cerevisiae deletion strains, locus YKL085W, strain MDH1 (second series), hits give low values 1.02 | S. cerevisiae deletion strains, locus YKL085W, strain MDH1, hits give low values 1.02 | [15] 1.02 | S. cerevisiae deletion strains, locus YKR001C, strain vps1, hits give low values 0.964 | S. cerevisiae deletion strains, locus YLR058C, strain SHM2, hits give low values 1.02 | S. cerevisiae deletion strains, locus YLR102C, strain apc9, hits give low values 1.02 | S. cerevisiae deletion strains, locus YLR268W, strain sec22, hits give low values 0.997 | S. cerevisiae deletion strains, locus YLR330W, strain CHS5, hits give low values 1.03 | S. cerevisiae deletion strains, locus YLR342W, strain FKS1 (second series), hits give low values 0.87 | S. cerevisiae deletion strains, locus YLR371W, strain rom2, hits give low values 0.994 | S. cerevisiae deletion strains, locus YLR418C, strain cdc73, hits give low values 1.13 | S. cerevisiae deletion strains, locus YML016C, strain PPZ1, hits give low values 1.03 | S. cerevisiae deletion strains, locus YML032C, strain rad52, hits give low values 0.931 | S. cerevisiae deletion strains, locus YML124C, strain tub3, hits give low values 1.03 | S. cerevisiae deletion strains, locus YMR078C, strain ctf18, hits give low values 1.03 | S. cerevisiae deletion strains, locus YMR223W, strain ubp8, hits give low values 0.953 | [18] 1.01 | [3] 1.02 | S. cerevisiae deletion strains, locus YNL067W, strain RPL9B, hits give low values 0.938 | [4] 1.01 | [19] 1.03 | S. cerevisiae deletion strains, locus YNL233W, strain BNI4, hits give low values 1.02 | S. cerevisiae deletion strains, locus YNL250W, strain rad50, hits give low values 0.968 | S. cerevisiae deletion strains, locus YNL271C, strain bni1, hits give low values 1 | S. cerevisiae deletion strains, locus YNL307C, strain MCK1, hits give low values 0.954 | [5] 1.03 | S. cerevisiae deletion strains, locus YOL006C, strain TOP1, hits give low values 1.07 | S. cerevisiae deletion strains, locus YOL012C, strain htz1 1.81 | S. cerevisiae deletion strains, locus YOL147C, strain pex11, hits give low values 1.04 | S. cerevisiae deletion strains, locus YOR061W, strain CKA2, hits give low values 0.99 | S. cerevisiae deletion strains, locus YOR069W, strain VPS5, hits give low values 1.02 | S. cerevisiae deletion strains, locus YOR136W, strain idh2, hits give low values 1.02 | S. cerevisiae deletion strains, locus YOR144C, strain elg1, hits give low values 1.01 | S. cerevisiae deletion strains, locus YOR316C, strain cot1, hits give low values 1.03 | [6] 1.01 | [7] 1.02 | S. cerevisiae deletion strains, locus YPR119W, strain clb2, hits give low values 1.04 | S. cerevisiae deletion strains, locus YPR141C, strain kar3, hits give low values 1.04 | S. cerevisiae deletion strains, locus YPR163C, strain tif3, hits give low values 1.01 | S. cerevisiae deletion strains, locus YPR167C, strain met16, hits give low values 1.02 | S. cerevisiae deletion strains, strain wtn01, hits give low values 0.989 | [20] 0.99
